The values that follow come from PubChem BioAssay AID485344 (National Center for Advancing Translational Sciences (NCATS), 2010).

One may read the inhibition as the relative decrease from the control value, in per cent.

Out of some 340,000 compounds screened, about 6,900 (2%) were called active. The list comes from a sample in which actives are over-represented; it also holds similar structures and randomly drawn compounds. Values without a mark were called inactive. Cut-off read from the data, not from the text of the source: active = inhibition above about 30%; inactive = below that, where a call was filed.

In this assay the target is D(2) dopamine receptor (Homo sapiens) (UniProt P14416). Description: HTS Assay for Allosteric Antagonists of the Human D2 Dopamine Receptor: Primary Screen for Antagonists. Note: 0% is about no effect. Conditions: HEK293 TREx D2 cells, calcium flux, dopamine EC80; at 10 µM; active compounds read high. An outline of the steps: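 Overnight-induced (tetracycline, 30 C) HEK293 T-REx cells carrying force-coupled D2 receive a no-wash calcium dye, then compound, then EC80 dopamine at 180 s; signals are read kinetically throughout.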
D(2) dopamine receptor (Homo sapiens), sequence (P14416 whole entry, looked up): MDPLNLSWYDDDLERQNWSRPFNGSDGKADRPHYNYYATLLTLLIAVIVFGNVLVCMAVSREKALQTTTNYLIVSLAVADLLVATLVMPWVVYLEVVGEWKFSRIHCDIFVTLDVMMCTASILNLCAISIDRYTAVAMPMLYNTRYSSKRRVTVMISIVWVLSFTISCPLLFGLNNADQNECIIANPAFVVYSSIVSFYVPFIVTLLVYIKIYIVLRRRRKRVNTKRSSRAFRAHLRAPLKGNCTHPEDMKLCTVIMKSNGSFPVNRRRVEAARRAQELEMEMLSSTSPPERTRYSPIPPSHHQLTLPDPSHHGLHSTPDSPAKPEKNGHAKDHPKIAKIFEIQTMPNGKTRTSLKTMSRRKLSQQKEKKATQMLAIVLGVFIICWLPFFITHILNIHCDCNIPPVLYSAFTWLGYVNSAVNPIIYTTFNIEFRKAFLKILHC
On the technique in general: Calcium flux is commonly read through the fluorescence of an indicator in the cells.
For `CCCCCCOc1ccc(OC(=O)c2cccnc2)cc1`, the inhibition is 3.26%.

`O=S(=O)(O)Oc1c[nH]c2ccccc12`: the inhibition was 19.7%.

In the case of `O=C(OCC(=O)N1CCCCCC1)c1cnc(Cl)c(Cl)c1`, the inhibition was -0.916%.

For the compound `CC1CC(C)CN(CCOc2cccc3ccccc23)C1` (stereo not drawn), the inhibition was 55.1% (active).

Take `OC(COc1cccc2ccccc12)CN1CCN(c2ccccn2)CC1` (stereo not drawn): the inhibition was 75.1% (active).

Consider `CCOC(=O)C(=O)Nc1nc(-c2ccccc2)c(CC)s1`, for which the inhibition is 8.31%.

With `Cc1ccc(Cl)c(OCC(=O)N2CCc3ccccc3C2)c1`, the inhibition is 2.48%.

In the case of `COc1ccccc1N1CC(C(=O)NCCN2C(=O)S/C(=C\c3cccnc3)C2=O)CC1=O` (stereo not drawn), the inhibition is 4.67%.

For `Cc1c(NC(=O)CN2C(=O)C(=O)N(Cc3ccccc3)C2=O)c(=O)n(-c2ccccc2)n1C`, the inhibition is -13.5%.

With `Cc1cccc(-n2c(C)cc(/C=N\NC(=O)c3cccs3)c2C)c1`, the inhibition was 2.76%.

Regarding `COc1cccc(N2CC(NC(=O)c3ccc4ccccc4c3)CC2=O)c1` (stereo not drawn), the inhibition is 34.4% (active).

Consider `CC(=O)NC12CC3CC(C1)CC(C(=O)N1CCN(S(=O)(=O)c4cccs4)CC1)(C3)C2`, for which the inhibition is -3.14%.

Take `COCCN(C(=O)CC1CCCCC1)c1c(N)n(CC(C)C)c(=O)[nH]c1=O`: the inhibition was -47.9%.

For `C=CCc1ccc(OCC(O)CN2CCN(Cc3ccccc3)CC2)c(OC)c1` (stereo not drawn), the inhibition is 0.147%.

Regarding `Cc1cccc(NS(=O)(=O)c2cccc(C(=O)NNC(=O)c3ccccc3O)c2)c1`, the inhibition was -12.1%.

Regarding `O=C(O)C(c1ccccc1)C1(O)CCCCC1` (stereo not drawn), the inhibition was 2.2%.

`CN(CC(=O)NCCc1ccc(F)cc1)CC(=O)Nc1ccc(F)c(F)c1F`: the inhibition is -4.31%.

`COc1ccc(CN2C3CCCC2CC(NC(=O)c2cccc(F)c2)C3)cc1` (stereo not drawn): the inhibition was 80.1% (active).

As to `COc1cc(C(=O)N(C)Cc2cccc(OC)c2OC)ccc1OCC(=O)Nc1cccc(C(F)(F)F)c1`, the inhibition is -10.9%.

For `S=C(Nc1ccc(Br)cc1)NC1CCN(Cc2ccccc2)CC1`, the inhibition is 109% (active).

As to `O=C(COc1ccccc1O)NC1CCCC1`, the inhibition was 1.67%.

Turning to `CCOC(=O)c1c(Cc2ccc(Cl)cc2)c[nH]c1C`, the inhibition is -4.64%.

In the case of `O=C1C=C(c2cc(C(F)(F)F)cc(C(F)(F)F)c2)C[C@@H](c2ccc3c(c2)OCO3)C1`, the inhibition is 8.46%.

On to `COC(=O)Cc1cc(=O)n(-c2nc3ccccc3s2)[nH]1`, for which the inhibition was 36.2% (active).

On to `O=C(Nc1ccccc1)Nc1nc2ccccc2s1`, for which the inhibition was 38.1% (active).

On to `COc1ccccc1N1CCN(C(=O)c2c(-c3c(Cl)cccc3Cl)noc2C)CC1`, for which the inhibition is 40% (active).

Regarding `O=C(CO/N=C/c1ccc(OC(F)F)cc1)NCc1ccc(F)cc1`, the inhibition is 4.16%.

In the case of `CCC(C)N(C(=O)CSc1nnnn1-c1ccccc1OC)C1CCS(=O)(=O)C1` (stereo not drawn), the inhibition is -18.8%.

On to `CSCCC(NC(=O)c1ccccc1)C(=O)N1CCN(Cc2ccc(Cl)cc2)CC1` (stereo not drawn), for which the inhibition is -14.3%.

Turning to `CC(Sc1ncnc2c1cnn2-c1ccccc1)C(=O)Nc1ccc(N2CCOCC2)cc1` (stereo not drawn), the inhibition is 8.83%.

For `CCOC(=O)C1(CCOC)CCN(Cc2ccc(C(=O)OC)cc2)CC1`, the inhibition is 5.1%.

Consider `COc1ccccc1C(=O)NC(CCSC)C(=O)NNC(=O)c1csc(N2CCOCC2)n1` (stereo not drawn), for which the inhibition is 6.58%.

For `COC(=O)c1ccc(Cc2ccccc2)o1`, the inhibition is -18.3%.

On to `O=C(CN1CCN(c2ccc(Cl)cc2)CC1)c1ccccc1`, for which the inhibition was 22.1%.

Turning to `CCN1C(=O)/C(=C\N2CCN(c3cccc(Cl)c3)CC2)SC1=S`, the inhibition is -0.63%.

Take `CCN(CC(=O)N1CCCC1)S(=O)(=O)c1ccc(F)cc1`: the inhibition was 21.3%.

Take `Cc1cc(OCCN2CCCC2)ccc1C(C)C`: the inhibition is -8.05%.

With `CC(C)(C)OC(=O)N1CCC(NC(=O)c2[nH]cnc2C(=O)N[C@@H](Cc2ccccc2)C(=O)OCc2ccccc2)CC1`, the inhibition is 20.4%.

Consider `O=C(CN1CCCSc2ccccc21)N1CCN(S(=O)(=O)c2ccccc2)CC1`, for which the inhibition is 3.3%.

In the case of `COc1ccc(NC(=O)CSc2nnc(C3CC3)n2C)cc1S(=O)(=O)N1CCCCC1`, the inhibition is -7.07%.

For `CC(C)CN(CC(C)C)C(=O)CN1c2cccc3cccc(c23)S1(=O)=O`, the inhibition is -10.2%.

Turning to `COc1cc(CC(=O)N/N=C/c2ccccc2)c([N+](=O)[O-])cc1OC`, the inhibition was 77% (active).

With `COc1ccc2cc(C3=CC(=O)C[C@H](c4ccc5c(c4)OCO5)C3)ccc2c1`, the inhibition was 13.1%.

As to `CN(CC(=O)Nc1ccc(F)cc1)CC(=O)N1CCCCC1`, the inhibition is -7.3%.

With `N#Cc1ccc(C(=O)OCC(=O)NC(=O)NC2CCCCC2)cc1`, the inhibition was -34.5%.

Turning to `COc1c(O)ccc2c1CN1CCc3cc4c(cc3C1C2)OCO4` (stereo not drawn), the inhibition is 74.1% (active).

Consider `CCC(C(=O)N1CCN(S(=O)(=O)c2sc(C(=O)O)c(C)c2C(=O)O)CC1)c1ccccc1` (stereo not drawn), for which the inhibition is 14.8%.

For the compound `O=C(CCC1CCCN(C(=O)Cc2ccc(F)cc2)C1)N1CCN(c2ccccn2)CC1` (stereo not drawn), the inhibition was -9.86%.

In the case of `CC1CCC(CN2CCN=C2N(C)C)CC1` (stereo not drawn), the inhibition was 11.2%.

Consider `Cc1nn(Cc2ccccc2)c(C)c1C(=O)N1CCN(CC(=O)Nc2ccccc2Cl)CC1`, for which the inhibition was 0.422%.

`Cc1ccc(S(=O)(=O)N(C)CC(=O)NCC(c2ccc(F)cc2)N2CCOCC2)cc1` (stereo not drawn): the inhibition was 12.3%.

Regarding `COc1ccccc1NS(=O)(=O)c1ccc(C)c(C(=O)NCC(c2ccco2)N(C)C)c1` (stereo not drawn), the inhibition was 7.48%.

Regarding `Cn1c(CC(=O)NNC(=O)c2ccccc2F)nc2ccccc21`, the inhibition is -9.97%.

For `O=C(c1ccccc1)c1ccc(OCC(O)CN2CCCC2)cc1` (stereo not drawn), the inhibition was 71.8% (active).

Take `CC1(C(=O)OCC(=O)Nc2ncc(Cl)cc2Cl)CC1(Cl)Cl` (stereo not drawn): the inhibition is 11.7%.

Turning to `COc1ccc(OCCCCN2CCC(C)CC2)cc1`, the inhibition was 7.68%.

For the compound `C=CCc1ccccc1OCC(O)CN1CCN(CCO)CC1` (stereo not drawn), the inhibition is -21.6%.

Take `OCC[C@H]1C[C@H](O)[C@@H](O)[C@]2(CCc3ccccc3O2)O1`: the inhibition is 4.64%.
